High-throughput results: PubChem, The Scripps Research Institute Molecular Screening Center
MITF inh: blocks human microphthalmia-associated transcription factor; AlphaScreen MITF homodimerization, bead proximity signal; inhibition, % at 2.6 µM; 650,000 compounds, 0.91% hits; in the data active means inhibition above about 50%;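 further: 0% = vehicle wells with protein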
FBW7 act: human FBW7 E3 ligase activation, primary screen. Q969H0. AID 1259310. AlphaScreen FBW7–phospho-cyclin E peptide binding, activator screen. 650,000 compounds, 0.13% hits. normalized activity (activation), % at 26.1 µM; in the data active means normalized activity above about 1.9%;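 further: purified mutant Fbw7 with reduced substrate affinity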
TEAD-YAP block: TEAD-YAP interaction inhibition; HEK-TIYL cells, TEAD-Gal4/YAP UAS-luciferase luminescence; inhibition, % at 9.12 µM; AID 1259422; 640,000 compounds, 1.4% hits; in the data active means inhibition above about 32%;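 further: 0% = median of test compound wells and 100% = reference inhibitor wells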
GPR151 activ: human GPR151 activation; PathHunter beta-arrestin GPR151 cells, luminescence; 650,000 compounds, 1% hits; AID 1508602; activation, % at 11.2 µM; Q8TDV0; in the data active means activation above about 4.9%;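 further: 0% = median of compound wells and 100% = cells with positive control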
GPR151 confirm: confirmation of human GPR151 activators; shares compounds with GPR151 activ; GPR151 PathHunter beta-arrestin cells, luminescence, 90 min; % of EA-reagent control over plate median; activation, % at 11.2 µM; 6,700 tested, under 10 active; AID 1508609;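 active means mean percent activation across replicates above the confirmation screen cutoff of 4.91%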
GPR119 ag: activates human GPR119 in a GPR151 counter-screen. shares compounds with GPR151 activ. GPR119 PathHunter beta-arrestin cells, luminescence, 90 min; 0 = compound-well median, 100 = enzyme-acceptor control. activation, % at 11.2 µM. 6,700 compounds, 0.3% hits. AID 1508611;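 active means mean percent activation in the counterscreen above 29.09%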;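 further: counterscreen on off-target GPR119 to flag nonselective hits from the GPR151 activator screen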
Target sequence (Q8TDV5 whole entry, looked up): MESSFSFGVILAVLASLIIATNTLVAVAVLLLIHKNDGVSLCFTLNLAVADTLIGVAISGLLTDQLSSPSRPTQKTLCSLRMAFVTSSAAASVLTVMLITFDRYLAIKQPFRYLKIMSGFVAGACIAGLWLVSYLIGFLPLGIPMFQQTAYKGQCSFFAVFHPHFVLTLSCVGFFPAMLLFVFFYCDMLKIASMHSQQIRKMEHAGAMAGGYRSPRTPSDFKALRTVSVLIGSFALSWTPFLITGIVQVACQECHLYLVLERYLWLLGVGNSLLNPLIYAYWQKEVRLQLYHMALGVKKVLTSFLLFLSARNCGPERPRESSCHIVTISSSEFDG
An asterisk follows results filed as active; · = not tested or not shown; ! = a repeat was not active. A selection: hits, their analogues and other compounds. The true share with any hit is near 3.5%.

SMILES	MITF inh	FBW7 act	TEAD-YAP block	GPR151 activ	GPR151 confirm	GPR119 ag
CCN(CC)c1nc(NCCCN2CCCC2=O)nc(NC2CC2)n1	-1	0	-7	5.1*	0	-4
OCCNC(=S)Nc1ccccc1	8	0	-8	0	·	·
COc1ccc(C(=O)NC(=S)N2CCN(Cc3ccccc3)CC2)cc1OC	18	0	-2	-1	·	·
COc1ccc(S(=O)(=O)N2CCN(CCO)CC2)cc1	-9	0	-3	-1	·	·
COc1cc(/C=C/C(=O)c2ccc(F)cc2)cc(OC)c1OC	2	0	26	4	·	·
Cc1cccc(NC(=O)COc2ccc(Cl)cc2Cl)c1	-4	0	-24	-1	·	·
COc1ccc(-c2cnc(NCCc3c[nH]c4ccccc34)nc2)cc1	0	0	-11	5.2*	0	-8
Cc1ccc(OCC(=O)Nc2ccncc2)cc1C	-4	0	7	4.9*	0	3
CCCCn1c(CNC(=O)Cc2ccccc2)nnc1SCC(=O)Nc1sc2c(c1C(=O)OCC)CCCCC2	7	0	5	0	·	·
O=C(/C=C/c1ccccc1)N1CC[C@H]2[C@H](CCCN2Cc2cccn2-c2nccs2)C1	8	0	2	2	·	·
CN1C(=O)/C(=C/c2ccccc2O)NC1=S	1	1	16	-1	·	·
C=CCN1C(=O)/C(=C\c2cc(Cl)c(O)c(OCC)c2)C(=O)NC1=S	6	0	-11	7.4*	-1	0
CN1C(=O)/C(=C2\SC(=S)N(c3ccc(C(=O)O)cc3)C2=O)c2ccccc21	21	0	7	5.6*	1	16
O=C(CN1CC(=O)N2CCCC2C1=O)NCCc1ccc(Cl)cc1 (configuration not stated)	-2	0	-3	7.8*	-1	-2
CCn1c(SCC(=O)Nc2ccc(C(=O)OC)cc2)nc2cccnc21	12	0	4	5.5*	0	-6
COc1cccc(/C=N\NC(=O)c2cc(C(C)(C)C)[nH]n2)c1O	22	-1	69*	5.8*	1	4
CCC(Sc1nc2ccsc2c(=O)n1CCC(C)C)C(=O)Nc1ccc2c(c1)OCO2 (configuration not stated)	-4	0	-1	-1	·	·
O=C1/C(=C/c2cccnc2)CC/C1=C\c1cccnc1	1	0	16	6.5*	1	4
CNC(=O)/C(C#N)=C/c1c(Oc2ccc(F)cc2)nc2c(C)cccn2c1=O	8	0	13	-3	·	·
CCc1noc(C2CC(=O)N(c3ccccc3F)C2)n1 (configuration not stated)	-2	0	-8	1	·	·
O=C(NCc1cccc(C(F)(F)F)c1)C1CCN(c2ccc(NC3CCN(Cc4ccccc4)CC3)nn2)CC1	15	0	38*	5.6*	-1	-10
CCOc1cc(N2CCN(C(=O)c3ccc(OC)c(OC)c3)CC2)nc(C)n1	6	0	2	1	·	·
COc1cccc2cc(C(=O)/C=C/c3cccc(F)c3)c(=O)oc12	-6	0	-2	5.4*	0	1
CCC1CCC(c2ccc(C3=N/C(=C/c4ccccc4Cl)C(=O)O3)cc2)CC1 (configuration not stated)	2	0	1	1	·	·
COc1ccccc1C(=O)Oc1coc(CSc2nc(C)cs2)cc1=O	-13	0	10	7.5*	-1	-5
SMILES	MITF inh	FBW7 act	TEAD-YAP block	GPR151 activ	GPR151 confirm	GPR119 ag
COCCn1c(C)cc(C2=NNC(=Nc3cccc(C)c3)SC2)c1C	13	0	25	1	·	·
CCOc1c(Br)cc(C(N)=O)cc1OC	-1	0	2	2	·	·
COc1ccc(C2=NN3C(C2)c2cccc(OC)c2OC3c2ccc(OC)cc2)cc1 (configuration not stated)	-3	0	-59	-1	·	·
Cc1nc2cc(C(=O)N3CCCC(N4CCOCC4)C3)ccc2n1-c1ccccc1 (configuration not stated)	-10	0	-5	11*	0	-6
C/C(=N\NC(=O)c1ccc(F)cc1)c1ccccc1	-2	0	-51	5.4*	0	7
CC(C)N(CCNc1cc(NCCN2CCOCC2)nc(N)n1)C(C)C	0	0	4	1	·	·
Cc1ccccc1-c1nc(CS(=O)CC(=O)NC(C)C)c(C)o1 (configuration not stated)	-4	0	11	1	·	·
CCOc1cccc(NC(=O)/C(C#N)=C/c2ccccc2)c1	0	0	-13	1	·	·
Cn1c(C(=O)NCc2ccccn2)cc2sccc21	6	0	-1	0	·	·
O=C(CC(=O)c1ccccc1O)c1ccc(Br)cc1	-9	0	-30	5.4*	-1	-8
COc1ccc(Cl)cc1NC(=O)CSc1nccn1-c1ccccc1C	-1	0	-2	5.2*	-1	-13
C=CCNC(=S)NNC(=O)COc1ccc2cc(Br)ccc2c1	-10	0	-74	9.7*	0	-4
O=C1C2C3c4ccccc4C(CO)(c4ccccc43)C2C(=O)N1c1ccc(Cl)cc1 (configuration not stated)	-7	1	-2	-1	·	·
COc1ccc(CCNc2nc(Nc3ccc4ncccc4c3)nc3c2ncn3-c2ccccc2)cc1	6	0	25	-1	·	·
Oc1ccc(CCNc2nc(NCc3ccc4c(c3)OCO4)nc3c2ncn3C2CCCCC2)cc1	12	0	0	17*	0	-2
COc1cccc2cc(C(=O)C3=C(O)C(=O)N(Cc4ccco4)C3c3cccnc3)oc12 (configuration not stated)	-2	0	11	5.4*	0	9
CCc1c(C)nc(SCCc2ccccc2)[nH]c1=O	4	0	-9	5.4*	-1	-12
CCCn1c(=O)c2c(nc3n(-c4ccc(OCC)cc4)c(C)cn23)n(C)c1=O	-3	0	8	0	·	·
Cc1ccc(N(CC(=O)O)C2SC(=O)NC2=O)cc1 (configuration not stated)	13	0	2	5.7*	2	1
Fc1ccccc1CSc1nnc(-c2cnccn2)n1Cc1ccco1	3	0	-34	9.9*	0	20
CC(C)n1cnc2c(NCc3ccccc3)nc(N3CCC(N4CCOCC4)CC3)nc21	2	0	2	1	·	·
CC(C)(C)C(=O)Nc1ccc(NC(=O)C2CC2)nc1	0	0	7	0	·	·
CCOC(=O)c1c(NC(=O)COc2c(C)cc(Cl)cc2Cl)sc2c1CCCC2	-5	0	0	0	·	·
Cc1ccc(N2C(=O)CC(Sc3ccc(F)cc3)C2=O)cc1 (configuration not stated)	-10	0	10	0	·	·
